Assay results reported in PubChem BioAssay AID1460 (National Center for Advancing Translational Sciences (NCATS), 2008).
Out of some 270,000 compounds screened, about 5,800 (2.1%) were called active. Another 16% or so got no clear call; they are omitted. For the sample, actives were picked, then their nearest neighbours and some compounds at random. A number with no mark means an inactive call. Calls follow the shape of the dose curve; as a rule, active = well fitted inhibition curve with a large enough effect; inconclusive = small, poorly fitted or top-dose-only effect; inactive = flat fitted curve, though single readings scatter.

Target: Microtubule-associated protein tau (Homo sapiens) (UniProt P10636)
Sequence (P10636 561-689 P618L limits assumed): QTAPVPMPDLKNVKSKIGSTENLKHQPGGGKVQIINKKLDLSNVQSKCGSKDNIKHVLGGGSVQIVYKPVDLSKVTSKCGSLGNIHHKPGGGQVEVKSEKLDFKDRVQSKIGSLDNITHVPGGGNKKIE
Assay: qHTS for Inhibitors of Tau Fibril Formation, Thioflavin T Binding; also: nearly all actives have a fitted effect of over 55% in size
Details: recombinant tau K18 P301L (four-repeat tau fragment), heparin-induced fibrillization, ThT fluorescence; series mostly up to 57.4 µM; activity, negative = inhibition: at the top concentration
How it was run: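 Heparin-induced (20 uM) aggregation of recombinant human K18 P301L tau, 15 uM unlabeled with 0.24 uM labeled, pH 7 acetate buffer, 6 hr at 37 C with compound. Fibrils quantified by 30 uM ThT fluorescence after 1 hr ambient incubation.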
% is scaled to controls: 0 for no effect and ±100 for the full control effect; potency is read from the fitted curve at half-maximal effect.

| SMILES | activity, negative = inhibition [%] | Potency |
| --- | --- | --- |
| CCc1nn(CCCC(=O)NCc2ccc(C)cc2)c(=O)c2cc3occc3n12 | -5.1 |  |
| O=C(CSC1=NCCS1)Nc1nc(-c2ccccc2)cs1 | -21.2 |  |
| Cc1ccc(CCNC(=O)c2nnc(Cc3cccc(F)c3)o2)cc1 | -13.6 |  |
| CCOC(=O)Nc1ccccc1N1C(=O)c2ccccc2C1=O | -1.89 |  |
| Oc1cc(O)c2c(c1)OC(c1ccc(O)c(O)c1)C(O)C2 (centres undefined) |  | 14.1 µM (active) |
| Cc1c(C(=O)N/N=C/c2ccccc2)[nH]c2c([N+](=O)[O-])cccc12 | -2.9 |  |
| Cc1nnc(SCc2cc(=O)c3cc(F)ccc3[nH]2)n1C | -1.18 |  |
| COc1ccc(Cn2ccc3nc(C)c(C(=O)Nc4ccc(C)c(F)c4)cc3c2=O)cc1 | -2.05 |  |
| COc1ccc(CCNC(=O)c2ccc3c(c2)sc2nc(-c4ccc(C)cc4)cn23)cc1OC | 16.4 |  |
| Cc1cc(C)cc(-n2c(SCC(=O)NCC3CCCO3)nc3c([nH]c4ccccc43)c2=O)c1 (centres undefined) | -15.4 |  |
| COc1cc(NS(=O)(=O)c2ccc(N=Cc3c(C)[nH]n(-c4ccccc4)c3=O)cc2)nc(OC)n1 | -9.16 |  |
| Cc1ccc2nc(COc3cccc(NC(=O)c4cccc(Cl)c4)c3)cc(=O)n2c1 | -0.872 |  |
| Cc1ccc(NC(=O)c2ccc(CN3CC(=O)N4CCCCC4C3=O)cc2)c(Cl)c1 (centres undefined) | -11.5 |  |
| Cc1cccc(-c2nc(SCC(=O)Nc3cc(C)on3)c3c(=O)n(C)c(=O)n(C)c3n2)c1 | -3.19 |  |
| COc1ccc(C2C(=O)N(C3CCCCCC3)CC(=O)N2CCc2ccc(Cl)cc2)cc1OC (centres undefined) | -5.92 |  |
| COc1ccc(OC)c(Nc2nc(-c3ccc(O)c(O)c3)cs2)c1 |  | 10 µM (active) |
| Cc1ccc(NC(=O)Cc2ccc(NC(=O)N3CCCCc4ccccc43)cc2)cc1 | 0.89 |  |
| Cc1ccc(C2C3=C(Nc4[nH]n(-c5ccccc5)c(=O)c42)c2ccccc2C3=O)cc1 (centres undefined) |  | 7.94 µM (active) |
| O=C1c2ccccc2-c2ncnc3c(N4CCOCC4)cc(N4CCOCC4)c1c23 |  | 8.91 µM (active) |
| CCOC(=O)C1CCCN(C(=O)Cn2ncc3c(C)n(Cc4ccc(F)cc4)c(C)c3c2=O)C1 (centres undefined) | -5.22 |  |
| O=C(O)c1ccccc1C(=O)Nc1ccccc1[N+](=O)[O-] | -2.3 |  |
| O=C(CSc1nc2c(c(=O)[nH]1)CN(Cc1ccc(F)cc1)CC2)Nc1ccccc1Cl | -3.93 |  |
| COc1ccc(S(=O)(=O)n2nc(C)c(S(=O)(=O)N3CCCCCC3)c2C)cc1 | -5.22 |  |
| CCOC(=O)Cn1c(=O)n(-c2ccccc2OC)c2nc(-c3cccc(F)c3)nc(C(N)=O)c21 | -5.02 |  |
| CCS(=O)(=O)N1CCC(n2c(C)nc3cccnc32)CC1 | -1.27 |  |

| SMILES | activity, negative = inhibition [%] | Potency |
| --- | --- | --- |
| C/C(=N\NC(=O)c1ccc(C)cc1)C1C(=O)c2ccccc2C1=O |  | 5.01 µM (active) |
| CCOC(=O)c1c(NC(=O)CCC(=O)NCc2ccco2)sc2c1CCCC2 | -11.9 |  |
| CCc1cccc(C)c1Nc1c(-c2ccc(N(C)C)cc2)nc2ncccn12 |  | 14.1 µM (active) |
| Cc1nc2cc(NC(=O)CSc3nc4c(C)cccc4cc3C#N)ccc2s1 | -13.9 |  |
| OCCC1CN(Cc2cccc(OC3CCCC3)c2)CCN1Cc1ccsc1 (centres undefined) | -12.6 |  |
| CCC(C)NC(=O)C1c2ccccc2Oc2ccccc21 (centres undefined) | -1.94 |  |
| CCN(CC)c1cc(NC2CCCCC2)c2c3c(onc13)-c1ccccc1C2=O |  | 11.2 µM (active) |
| Cc1ccc(-c2nnc(SCC(=O)NCc3ccccc3)nc2-c2ccc(C)cc2)cc1 | -6.11 |  |
| Cc1nn(C(C)C(=O)Nc2ccc(C(C)C)cc2)c(=O)c2c1sc1ccccc12 (centres undefined) | 4.79 |  |
| CCCC(=O)Nc1ccc(C(=O)NCCCn2ccnc2)cc1 | -11.2 |  |
| Cc1[nH]c2ccccc2c1SCC(=O)Nc1nccs1 | -6.38 |  |
| O=[N+]([O-])c1ccc(N2CCN(S(=O)(=O)c3ccc4ccccc4c3)CC2)cc1NCc1ccco1 | -9.48 |  |
| Cc1ccc2c(=O)c(C(=O)c3ccc(F)cc3)cn(CC(=O)NC3CCCCC3)c2n1 | -15 |  |
| COc1ccc(-c2csc(NC(=O)c3ccc(N4C(=O)CCC4=O)cc3)n2)cc1OC | -10.6 |  |
| Cc1ccc(C(=O)c2ccc(N3CCN(C)CC3)c([N+](=O)[O-])c2)cc1 | 2.39 |  |
| COCCOC(=O)c1sc(=S)n(CCOC)c1N |  | 28.2 µM (active) |
| CCOC(=O)c1cccc(NC(=O)c2cc(S(=O)(=O)N3CCCC(C)C3)cn2C)c1 (centres undefined) | 3.72 |  |
| COc1ccccc1CSc1nc2ccccc2[nH]1 | -17.4 |  |
| Cn1ccc2cc(S(=O)(=O)N3CCCC(C(=O)NCc4ccccc4F)C3)ccc21 (centres undefined) | 4.83 |  |
| CCOC(=O)c1ccccc1NS(=O)(=O)c1ccc(OC)cc1 | -8.17 |  |
| COc1ccccc1CCNC(=O)c1cccn1-c1nnc(N2CCCCC2)s1 | 6.81 |  |
| OCCN1CCN(C(=S)c2ccc(-c3ccccc3)cc2)CC1 | -13.5 |  |
| O=C(Nc1nc2cc3c(cc2s1)OCCO3)c1cccc(S(=O)(=O)N2CCOCC2)c1 | -8.31 |  |
| Fc1ccccc1Oc1ncnc2c1oc1ccccc12 | 0.723 |  |
